Consider 16 compounds from PubChem BioAssay (NCATS).

Results filed as inconclusive are left out. Activity calls are given as the source filed them. The call rests on the fitted dose curve; in most records, active means well fitted cell-killing curve with a large enough effect; inconclusive means small, poorly fitted or top-dose-only effect; inactive means flat fitted curve, though single readings scatter.
On the % scale 0 is the no-effect control and ±100 the full control effect; potency means the concentration at half of the fitted maximal effect.

The first experiment in a line: Cell Viability - LYMP2-006 (AID 978).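 Further: cells exposed to compound for 24 hours; nearly all actives have a fitted effect of over 60% in size.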 Conditions: LYMP2-006 lymphoblastoid cell viability, qHTS; series mostly up to 92.2 µM; activity change, negative = cytotoxicity: at the top concentration. The essentials: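 Cells are seeded at 2500 per well and rested 5 hr at 37 C. Compounds are added across a concentration series for 24 hr at 37 C, after which ATP is quantified by luciferase luminescence.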
(In qHTS, concentration-response curves come from the screen itself.)
Turning to `CC(O)CO` (centres undefined), the Potency entry is “inactive”.
For `O=S(=O)(O)O`, the Potency result is “inactive”.
For the compound `CCCCCCCC(=O)O`, the Potency result is “inactive”.
As for `Cc1ccccc1`, the Potency entry is “inactive”.
As to `CC1=C2[C@@H]([C@H](C)CC[C@H]2/C=C(\C)C(=O)O)[C@H](O)C1`, the “activity change, negative = cytotoxicity” value is 2.2% (inactive).
Consider `CCCCC/C=C\C/C=C\CCCCCCCC(=O)O`, for which the “activity change, negative = cytotoxicity” value is -19.2% (inactive).
With `CC(C)=O`, the “activity change, negative = cytotoxicity” value is -13.8% (inactive).
In the case of `O=C(O)CCC(=O)C(=O)O`, the “activity change, negative = cytotoxicity” value was -2.69% (inactive).
Regarding `O=CCCCC=O`, the Potency is 25.1 µM (active).
Consider `CCOc1ccc2c(c1)C(C)=CC(C)(C)N2`, for which the “activity change, negative = cytotoxicity” value is -4.59% (inactive).
As to `CCOC(C)=O`, the “activity change, negative = cytotoxicity” value is -3.15% (inactive).
Turning to `CCCCCCCC/C=C\CCCCCCCC(=O)O`, the “activity change, negative = cytotoxicity” value is -1.11% (inactive).
For `Nc1ccn([C@H]2CS[C@@H](CO)O2)c(=O)n1`, the “activity change, negative = cytotoxicity” value is -2.16% (inactive).
Still for that read-out and setting: under `CC1=C(/C=C/C(C)=C/C=C/C(C)=C/CO)C(C)(C)CCC1` stands -22.8% (inactive); under `IC(I)I`, 1.16% (inactive).

A short description of a further experiment: Cell Viability - LYMP2-008 (AID 980). Further: nearly all actives have a fitted effect of over 60% in size. The note with it: LYMP2-008 lymphoblastoid cell viability, qHTS; series mostly up to 92.2 µM; activity change, negative = cytotoxicity: at the top concentration. The gist of the method:
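Cytotoxicity determined from ATP-dependent luciferase luminescence (CellTiter-Glo) following 24 h compound exposure of human lymphoblastoid LYMP2-008 cells at 37 C. Concentration-response data fitted to the Hill equation to give AC50.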
Regarding `CC(O)CO` (centres undefined), the Potency entry was “inactive”.
Same read-out and setting: under `O=S(=O)(O)O` stands “inactive”; under `CCCCCCCC(=O)O`, “inactive”; under `CC(C)(C)NC(=O)[C@@H]1C[C@@H]2CCCC[C@@H]2CN1C[C@@H](O)[C@H](Cc1ccccc1)NC(=O)[C@H](CC(N)=O)NC(=O)c1ccc2ccccc2n1`, 50.1 µM (active).
On the same count and under the same terms, as for `Cc1ccccc1`, the entry is “inactive”.
For the compound `CC1=C2[C@@H]([C@H](C)CC[C@H]2/C=C(\C)C(=O)O)[C@H](O)C1`, the “activity change, negative = cytotoxicity” value was -8.49% (inactive).
In the case of `CCCCC/C=C\C/C=C\CCCCCCCC(=O)O`, the “activity change, negative = cytotoxicity” value is -19.2% (inactive).
Turning to `CC(C)=O`, the “activity change, negative = cytotoxicity” value is 0.489% (inactive).
The same measure, in the same setting: as for `O=C(O)CCC(=O)C(=O)O`, the figure is -0.694% (inactive).
On to `O=CCCCC=O`, for which the Potency was 25.1 µM (active).
For the compound `CCOc1ccc2c(c1)C(C)=CC(C)(C)N2`, the “activity change, negative = cytotoxicity” value is -3.86% (inactive).
As for `CCOC(C)=O`, the “activity change, negative = cytotoxicity” value is 2.44% (inactive).
As for `CCCCCCCC/C=C\CCCCCCCC(=O)O`, the “activity change, negative = cytotoxicity” value was 7.38% (inactive).
On the same count and under the same terms, under `Nc1ccn([C@H]2CS[C@@H](CO)O2)c(=O)n1` stands -1.97% (inactive).
For the compound `IC(I)I`, the “activity change, negative = cytotoxicity” value is -2.39% (inactive).

A short description of another experiment: Cell Viability - LYMP2-010 (AID 981).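 Further: cells exposed to compound for 24 hours at 37 °C; nearly all actives have a fitted effect of over 55% in size.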 Conditions: LYMP2-010 lymphoblastoid cell viability, qHTS; series mostly up to 92.2 µM; activity, negative = cytotoxicity: at the top concentration. The essentials: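 CellTiter-Glo ATP luminescence measured cytotoxicity after 24 h compound exposure at 37 C. LYMP2-010 cells were seeded at 2500/well, with tetraoctylammonium bromide as control; concentration-response curves gave AC50 values by the Hill equation.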
Turning to `CC(O)CO` (centres undefined), the Potency entry was “inactive”.
With `O=S(=O)(O)O`, the Potency entry was “inactive”.
In the case of `CCCCCCCC(=O)O`, the Potency entry was “inactive”.
The same measure, in the same setting: under `CC(C)(C)NC(=O)[C@@H]1C[C@@H]2CCCC[C@@H]2CN1C[C@@H](O)[C@H](Cc1ccccc1)NC(=O)[C@H](CC(N)=O)NC(=O)c1ccc2ccccc2n1` stands 50.1 µM (active); under `Cc1ccccc1`, “inactive”.
In the case of `CC1=C2[C@@H]([C@H](C)CC[C@H]2/C=C(\C)C(=O)O)[C@H](O)C1`, the “activity, negative = cytotoxicity” value was -22.4% (inactive).
Take `CC(C)=O`: the “activity, negative = cytotoxicity” value was -7.81% (inactive).
The same measure, in the same setting: as for `O=C(O)CCC(=O)C(=O)O`, the figure is -15.2% (inactive).
In the case of `O=CCCCC=O`, the Potency is 20 µM (active).
Take `CCOC(C)=O`: the “activity, negative = cytotoxicity” value is 2.57% (inactive).
Same read-out and setting: under `CCCCCCCC/C=C\CCCCCCCC(=O)O` stands -10.8% (inactive).
Consider `Nc1ccn([C@H]2CS[C@@H](CO)O2)c(=O)n1`, for which the “activity, negative = cytotoxicity” value was -5.14% (inactive).
On to `CC1=C(/C=C/C(C)=C/C=C/C(C)=C/CO)C(C)(C)CCC1`, for which the Potency was 50.1 µM (active).
Take `IC(I)I`: the “activity, negative = cytotoxicity” value is -10.8% (inactive).
